Shown are actives, neighbours in structure and some others; about 11% of the full set was active somewhere.
HTT cytoprotect: qHTS Multiplex Assay to Identify Dual Action Probes in a Cell Model of Huntington: Cytoprotection (ATP); PC12 HTT-Q103 induced, cytoprotection, ATP luminescence, 40 h; Potency, µM (highest dose often 56.4 µM), for inactives: cytoprotection (ATP increase), most hits filed as activators; actives 0.14% (n = 230,000); AID 1471, 2008; active = well fitted curve in the direction sought with a large enough effect; inconclusive = small, poorly fitted or top-dose-only effect, or another doubt; inactive = no such curve, though single readings can be large; an effect the other way counts as inactive or inconclusive; also: potency is read from the fitted curve at half-maximal effect; % of control where 0% means no effect; nearly all actives have a fitted effect of over 45% in size
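Huntington model: PC12 line, ecdysone-inducible HTTQ103 exon1–GFP, tebufenozide 100 nM. Test articles in a dose series. Endpoint luminescence from cellular ATP.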
RGS12 GoLoco inh: qHTS Assay for Inhibitors of RGS12 GoLoco Motif Activity (Red Fluorophore) | actives 0.44% (n = 230,000) | Potency, µM (top dose mostly 61.6 µM), without a hit: at the top dose activity, negative = inhibition, hits mostly inhibitors | Gai1:RGS12 GoLoco peptide FP, rhodamine, 10 min; active = well fitted inhibition curve with a large enough effect, not every such curve was filed as active; inactive = no such curve, though single readings can be large or run the other way; also: potency is read from the fitted curve at half-maximal effect; % is scaled to controls: 0 for no effect and ±100 for the full control effect; nearly all actives have a fitted effect of over 30% in size
Target sequence (P63096 whole entry, looked up): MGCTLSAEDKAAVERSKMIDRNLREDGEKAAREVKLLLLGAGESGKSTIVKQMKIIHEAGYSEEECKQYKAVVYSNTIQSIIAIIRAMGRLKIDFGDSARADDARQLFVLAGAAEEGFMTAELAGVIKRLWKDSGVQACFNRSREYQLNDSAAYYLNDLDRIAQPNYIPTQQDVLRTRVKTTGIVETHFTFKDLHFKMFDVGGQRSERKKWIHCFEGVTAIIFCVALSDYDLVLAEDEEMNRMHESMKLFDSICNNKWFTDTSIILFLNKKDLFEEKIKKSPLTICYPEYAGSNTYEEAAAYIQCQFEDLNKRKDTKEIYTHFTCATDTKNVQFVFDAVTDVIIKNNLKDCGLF
PNC assembly inh: High Content Assay for Compounds that inhibit the Assembly of the Perinucleolar Compartment; PC3M PTB-GFP, PNC prevalence imaging, 16 h; stronger effect = lower value; activity change (PNC), negative = inhibition, % at 10 µM; actives 3.1% (n = 140,000); AID 2417, 2010;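 active = readout at or below -70, meaning at least 70% loss of cells showing the perinucleolar compartment, a nuclear body marking cancer cells; inconclusive = readout between -30 and a set limit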;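 also: plate controls were DMSO wells for no effect and camptothecin positive control wells for full effect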
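PC3M cells stably expressing PTB-GFP, 750–1000 cells/well, treated 16 h at 37 °C with compound (23 nl of library stock), in duplicate. After paraformaldehyde fixation and Hoechst stain, imaged at 20x; PNC prevalence scored by image analysis.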
HTT aggregate: qHTS Multiplex Assay to Identify Dual Action Probes in a Cell Model of Huntington: Aggregate Formation (GFP); actives 1.1% (n = 220,000); PC12 HttQ103-GFP aggregates, Acumen cytometry, 40 h; AID 1688, 2009; Potency, µM (doses to about 46.1 µM), for inactives: at the highest dose activity change, negative = inhibition, actives largely listed as inhibitors; active = well fitted curve in the direction sought with a large enough effect; inconclusive = small, poorly fitted or top-dose-only effect, or another doubt; inactive = no such curve, though single readings can be large; an effect the other way counts as inactive or inconclusive; also: potency is read from the fitted curve at half-maximal effect; % is scaled to controls: 0 for no effect and ±100 for the full control effect; nearly all actives have a fitted effect of over 60% in size
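Steps: seed 1500 PC12 HTTQ103-GFP cells/well; add tebufenozide, 100 nM final; add compound titration; add ATPLite reagent; quantify GFP aggregates by laser scanning cytometry.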
HPGD block: qHTS Assay for Inhibitors of HPGD (15-Hydroxyprostaglandin Dehydrogenase); actives 4.3% (n = 150,000); AID 894, 2007; 15-hydroxyprostaglandin dehydrogenase [NAD(+)] (Homo sapiens), P15428; purified HPGD, NADH fluorescence kinetic, PGE2 substrate; Potency, µM, for inactives: at the top dose activity change, negative = inhibition, most hits filed as inhibitors; also: potency is read from the fitted curve at half-maximal effect; % is scaled to controls: 0 for no effect and ±100 for the full control effect
Target sequence (P15428 whole entry, looked up): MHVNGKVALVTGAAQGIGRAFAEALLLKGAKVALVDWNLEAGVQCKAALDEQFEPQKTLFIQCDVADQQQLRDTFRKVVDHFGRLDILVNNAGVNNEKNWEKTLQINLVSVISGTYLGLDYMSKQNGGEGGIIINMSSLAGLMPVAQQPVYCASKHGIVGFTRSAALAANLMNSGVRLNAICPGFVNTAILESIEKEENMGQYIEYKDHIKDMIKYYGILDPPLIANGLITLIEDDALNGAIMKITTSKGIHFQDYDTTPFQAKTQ
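20 nM HPGD preincubated 15 min at room temperature with compound in 50 mM Tris-HCl pH 8, 0.01% Tween 20. Started with 1 mM NAD+ and 30 uM prostaglandin E2; NADH fluorescence (360/450 nm) read 5 times over 30-s intervals, last minus first.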
ALDH1A1 inh: qHTS Assay for Inhibitors of Aldehyde Dehydrogenase 1 (ALDH1A1). Aldehyde dehydrogenase 1A1 (Homo sapiens), P00352. Purified ALDH1A1, NADH fluorescence, propionaldehyde substrate. actives 7.3% (n = 220,000). Potency, µM (top dose mostly 75.3 µM), for inactives: at the highest dose activity, negative = inhibition, actives largely listed as inhibitors;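 also: potency is read from the fitted curve at half-maximal effect; plate controls were no enzyme wells and a reference inhibitor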
Active calls of the source: *; ? = inconclusive; · = not tested or not shown; [ ] = remark or other dose. Unless noted, calls follow the shape of the dose curve; as a rule, active = well fitted inhibition curve with a large enough effect (not every such curve was filed as active); inconclusive = small, poorly fitted or top-dose-only effect, or another doubt; inactive = no such curve, though single readings can be large or run the other way.

SMILES | HTT cytoprotect | RGS12 GoLoco inh | PNC assembly inh | HTT aggregate | HPGD block | ALDH1A1 inh
COc1ccc(CNc2ncnc(N)n2)cc1 | -5% | -12% | -101* | -21% | -1% | 6%
COc1cc(NS(C)(=O)=O)ccc1Cc1c2ccccc2nc2ccccc12 | · | 5% | · | · | -20% | 15%
CS(=O)(=O)c1ccc2nc(NC(=O)Cc3ccccc3)sc2c1 | -1% | 2% | · | 4%[9.22 µM] | · | ?
CCOC(=O)Nc1sc(C)c(C)c1C(N)=O | 2%[10 µM] | 2% | ? | -6% | -4% | 3%
CCOC(=O)N1CCN(C(=O)CN(c2cc(Cl)ccc2OC)S(=O)(=O)c2ccccc2)CC1 | -11% | 7% | 41 | 8% | -5% | 25µM*
O=C(OC(C(=O)NCc1ccc2c(c1)OCO2)c1ccc(Cl)cc1)c1ccco1 (centres undefined) | 14% | -12% | -4 | -18% | 28µM* | 14µM*
COc1ccccc1N1CCN(C(=O)CN(c2ccccc2OC)S(=O)(=O)c2ccccc2)CC1 | -8% | -10% | 44 | 5µM* | -7% | 2%
CC(C)C[C@@H](CC(=O)N[C@@H](CCCN)CC(=O)N[C@@H]1CCNC[C@H]1C(=O)N[C@H](CC(=O)N[C@@H](CCC(=O)O)CC(=O)O)CC(C)C)NC(=O)[C@@H]1CNCC[C@H]1N | ? | -1% | · | · | -3% | ?
CCOC(=O)c1c(C)cc(O)c(C)c1O | · | -4% | · | · | -9% | 1%
COc1ccnc(CSC(N)=Nc2ccccc2OC)c1 | -1%[1.9 µM] | 0% | -81* | ? | -8% | 25µM*
O=C(NCc1ccco1)C1(c2ccc(Br)cc2)CCCC1 | -19% | -7% | 9 | 4% | -16% | 0.18µM*
COc1ccc(-c2nc(-c3cccc(C)c3)[nH]c(=O)c2C#N)cc1 | -24% | 2% | ? | -2% | ? | ?
CCN(CC(=O)Nc1ccc(C(C)=O)cc1)CC(=O)Nc1ccccc1C(F)(F)F | ? | -5% | · | 6% | · | 10µM*
CCCCCCCC/C=C\C/C=C\C/C=C\CCCC(=O)NCCO | 0% | -8% | · | · | -5% | 3%
CC(=O)c1ccc(NC(=O)c2cccs2)cc1 | -41% | 9% | -111* | 10%[9.22 µM] | -26% | -15%
CCC1SC(N)=NC1=O (centres undefined) | ? | -6% | -90* | 3% | -11% | 11%
COc1cc2nc(CN(C)CC(=O)Nc3ccc(N4CCOCC4)cc3)[nH]c(=O)c2cc1OC | 4% | -1% | -24 | 21% | ? | 28µM*
Cc1cc(C)cc(/C=C/C2OCC(O)C2Oc2ccc(C3CCCC3)cc2)c1 (centres undefined) | -3%[10 µM] | · | · | · | · | -1%[13.5 µM]
COc1c(C)cc(C(=O)C2CCCN(Cc3cnc(N4CCOCC4)s3)C2)cc1C (centres undefined) | 14%[10 µM] | 9% | · | 24%[9.22 µM] | · | -7%
CN(C)Cc1cc(O)c(CN(C)C)cc1O | -12%[10 µM] | 4µM* | · | 1%[9.22 µM] | · | ?
COc1ccccc1NC(=O)CN(Cc1ccco1)C(=O)c1cc2ccccc2o1 | -4%[10 µM] | 7% | · | 22% | · | 22µM*
COc1ccc(CNC(=O)Cn2cc3c(n2)CCCCC3)cc1 | 11%[10 µM] | -5% | ? | -3% | 1% | 1.1µM*
Cc1cccc(CNc2ncnc3ccc(-c4ccccc4C#N)cc23)c1 | -4% | 9% | · | · | ? | ?
COC(=O)C1=C(C(=O)OC)SC2(S1)C(C(=O)OC)=C(C(=O)OC)SC1=C2c2cc(C)ccc2NC1(C)C | -2% | -5% | 5 | 15% | 10µM* | 8.9µM*
O=C(Nc1cccc(S(=O)(=O)N2CCOCC2)c1)C(c1ccccc1)N1CCCCC1 (centres undefined) | -34% | 15% | · | -13% | · | 7.1µM*
SMILES | HTT cytoprotect | RGS12 GoLoco inh | PNC assembly inh | HTT aggregate | HPGD block | ALDH1A1 inh
Cn1c(=O)c2[nH]c(-c3ccc(S(=O)(=O)O)cc3)nc2n(C)c1=O | 3% | 11% | · | · | ? | ?
CCOC(=O)c1cnc(-c2ccccc2)nc1Oc1ccc(OC)cc1 | 0% | 10% | · | 17% | · | 11µM*
COc1cc(C=O)ccc1OCCCOc1ccccc1[N+](=O)[O-] | · | 5% | -26 | ? | 20µM* | -15%
CCN1C(=O)[C@H]2[C@H]3[C@H](O)[C@H](O)C/C(=N/O[C@@H]4O[C@@H](COC(C)=O)[C@@H](OC(C)=O)[C@@H](OC(C)=O)[C@H]4OC(C)=O)[C@H]3CC[C@@H]2C1=O | -5%[10 µM] | · | · | · | · | 0%[13.5 µM]
Cc1ccc(OCc2ccc(C(=O)N3CCOCC3)cc2)cc1C | -4% | 8% | ? | -24% | 25µM* | 0%
CCN(c1ccccc1)S(=O)(=O)c1cc(C(=O)Nc2ccc(Br)cc2)ccc1F | · | 25% | 14 | ? | ? | 28µM*
O=C(c1cc2nc(-c3cccs3)cc(C(F)(F)F)n2n1)N1CCCc2ccccc21 | -9% | 10% | -29 | -6% | 14µM* | -13%
Cn1c(C(=O)N2CCN(c3ccc(Cl)cc3)CC2)cc2c(=O)n(C)c3ccccc3c21 | -13% | · | · | · | · | ·
COc1ccc(CSCCc2n[nH]c(=S)n2-c2ccccc2)cc1C | -10% | 12% | · | ? | · | 0%
CCOC(=O)c1ccc(NC(=S)NNC(=O)C2(C)CC2(Cl)Cl)cc1 (centres undefined) | 1%[10 µM] | -4% | 104 | ? | 28µM* | 10µM*
CCN(CC)c1ccc(/C=C2\CCC(/C=C(\C#N)C(=O)Nc3ccccc3F)=C2N2CCOCC2)cc1 | 1%[1.9 µM] | 195% | 48 | ? | 11µM* | ?
Cc1ccc(C(=O)Nc2nc(=O)n(C(=O)c3ccccc3C)s2)cc1 | 18µM* | 9% | 1 | · | -12% | ?
N=C(N)SCCc1ccc(OCc2ccc([N+](=O)[O-])cc2)cc1 | ? | 5% | · | · | -12% | ?
COc1ccc(C(=O)OC2CC3CC[C@H](C2)N3C(C)=O)cc1OC (some centres undefined) | -1% | 2% | · | · | 0% | 9%
CCCOc1ccc(C(=O)N2CCCc3ccccc32)cc1 | -2%[0.074 µM] | -1% | ? | -5% | 16µM* | 6.3µM*
CCN(CC)CCN1C(=O)C(O)=C(C(C)=O)C1c1ccccc1 (centres undefined) | 2% | 3% | -5 | -2% | 0% | -3%
COCCN(C(=O)Nc1ccccc1)c1ccccc1C | 17%[10 µM] | -3% | -100* | 9% | -7% | 6%
CCCN1C(=O)/C(=C\C=C2/C=CN(CC)c3ccccc32)SC1=S | -25%[10 µM] | 34% | -30 | -12% | -15% | 5µM*
COc1ccc2c(N)c(C(=O)NN)[nH]c2c1 | 11%[10 µM] | 6% | · | -12%[9.22 µM] | · | ·
CCOC1=C/C(=C/c2c(N)n3nc(-c4ccccc4)sc3nc2=O)C=CC1=O | -7% | 39% | · | 13% | · | ?
CCOC(=O)c1c(NC(=O)Cc2cccs2)sc2c1CCCC2 | -35% | · | 9 | -11% | · | -6%

Bioassay records as filed in PubChem BioAssay.
